# Key:
# Experiment in all cases: DAPPL (digital affinity profiling via proximity ligation, sequencing); 10 mM Tris-HCl pH 7.5, 50 mM NaCl, 1 mM DTT, 4% glycerol, room temperature, 30 min; GST-TFs on glutathione beads, 16-mer random dsDNA library, 0.1% formaldehyde crosslink after washing; high values mean tight binding
# [1] = target: T1, FLI1 (Homo sapiens, UniProt Q01543 1-452); details: protein: recombinant; tags: N-terminal GST; dsDNA, one strand shown
# T1 sequence: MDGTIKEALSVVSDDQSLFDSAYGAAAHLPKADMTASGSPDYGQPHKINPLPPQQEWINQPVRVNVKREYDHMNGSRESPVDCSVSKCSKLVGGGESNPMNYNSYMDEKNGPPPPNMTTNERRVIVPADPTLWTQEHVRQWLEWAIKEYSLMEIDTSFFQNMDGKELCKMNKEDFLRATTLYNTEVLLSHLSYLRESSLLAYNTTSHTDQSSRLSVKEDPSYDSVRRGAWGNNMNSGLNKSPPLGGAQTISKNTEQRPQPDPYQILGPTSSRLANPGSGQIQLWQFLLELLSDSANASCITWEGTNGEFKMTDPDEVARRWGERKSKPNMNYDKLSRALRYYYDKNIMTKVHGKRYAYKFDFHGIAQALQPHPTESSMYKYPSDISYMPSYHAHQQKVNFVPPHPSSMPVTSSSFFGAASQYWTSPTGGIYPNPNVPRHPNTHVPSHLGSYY
# Method in brief: (§1)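 A tag-only sample was pooled with DNA-barcoded human transcription factors that had been expressed in yeast as GST fusions and captured on glutathione beads. The pools were incubated for 30 min at room temperature with 200 nmole of a random double-stranded 16-mer DNA library in Tris/NaCl/DTT/glycerol buffer, then washed, crosslinked with 0.1% formaldehyde, proximity-ligated (BsaI/T4 ligase, 1 h, 37 °C), PCR-amplified and sequenced on an Illumina NextSeq500. Binding signal is each hexamer's read frequency for a factor divided by its frequency for the tag-only sample.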
# [2] = target: T2, ELK1 (Homo sapiens, UniProt P19419 1-428); details: protein: recombinant; tags: N-terminal GST; dsDNA, one strand shown
# T2 sequence: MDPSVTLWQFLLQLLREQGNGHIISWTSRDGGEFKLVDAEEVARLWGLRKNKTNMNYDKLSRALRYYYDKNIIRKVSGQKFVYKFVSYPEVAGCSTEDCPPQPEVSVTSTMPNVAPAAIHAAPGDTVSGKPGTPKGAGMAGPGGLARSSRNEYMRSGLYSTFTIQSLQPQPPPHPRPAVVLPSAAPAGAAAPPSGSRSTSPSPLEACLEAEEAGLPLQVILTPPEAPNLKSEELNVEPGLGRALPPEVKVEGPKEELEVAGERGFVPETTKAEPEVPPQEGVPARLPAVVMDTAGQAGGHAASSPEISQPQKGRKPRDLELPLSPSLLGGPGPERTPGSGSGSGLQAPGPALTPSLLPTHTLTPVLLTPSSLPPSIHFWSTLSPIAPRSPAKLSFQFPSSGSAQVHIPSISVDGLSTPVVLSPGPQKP
# Method in brief: as §1
# [3] = target: T3, GABPA (Homo sapiens, UniProt Q06546 1-454); details: protein: recombinant; tags: N-terminal GST; dsDNA, one strand shown
# T3 sequence: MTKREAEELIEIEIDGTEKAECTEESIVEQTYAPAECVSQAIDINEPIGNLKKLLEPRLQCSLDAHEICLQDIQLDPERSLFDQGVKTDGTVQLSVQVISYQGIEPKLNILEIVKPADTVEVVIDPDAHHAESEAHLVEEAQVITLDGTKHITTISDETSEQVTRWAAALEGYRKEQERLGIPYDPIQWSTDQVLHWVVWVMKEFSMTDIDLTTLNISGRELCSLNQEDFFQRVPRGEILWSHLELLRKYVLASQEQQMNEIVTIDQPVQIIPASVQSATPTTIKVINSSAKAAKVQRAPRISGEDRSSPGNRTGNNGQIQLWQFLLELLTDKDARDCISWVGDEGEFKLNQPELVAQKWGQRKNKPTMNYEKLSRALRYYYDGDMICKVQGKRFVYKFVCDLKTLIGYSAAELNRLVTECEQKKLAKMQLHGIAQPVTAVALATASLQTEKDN
# Method in brief: as §1
# [4] = target: T4, ERG (Homo sapiens, UniProt P11308 1-479); details: protein: recombinant; tags: N-terminal GST; dsDNA, one strand shown
# T4 sequence: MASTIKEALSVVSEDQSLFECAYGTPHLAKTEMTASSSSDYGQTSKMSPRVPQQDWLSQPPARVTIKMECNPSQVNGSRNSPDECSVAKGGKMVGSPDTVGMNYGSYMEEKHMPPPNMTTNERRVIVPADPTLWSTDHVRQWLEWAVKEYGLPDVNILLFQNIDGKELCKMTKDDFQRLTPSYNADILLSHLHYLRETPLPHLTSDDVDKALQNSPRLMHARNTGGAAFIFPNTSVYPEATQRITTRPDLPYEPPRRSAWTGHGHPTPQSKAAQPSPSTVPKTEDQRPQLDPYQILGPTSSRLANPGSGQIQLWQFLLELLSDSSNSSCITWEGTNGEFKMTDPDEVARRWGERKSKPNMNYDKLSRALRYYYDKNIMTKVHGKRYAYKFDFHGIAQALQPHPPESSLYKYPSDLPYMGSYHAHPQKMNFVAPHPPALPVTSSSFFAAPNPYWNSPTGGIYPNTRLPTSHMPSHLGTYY
# Method in brief: as §1
# [5] = target: ELF1 (Homo sapiens, UniProt P32519 1-619); details: protein: recombinant; tags: N-terminal GST; dsDNA, one strand shown
# Method in brief: as §1
# [6] = target: T5, EHF (Homo sapiens, UniProt Q9NZC4 1-300); details: protein: recombinant; tags: N-terminal GST; dsDNA, one strand shown
# T5 sequence: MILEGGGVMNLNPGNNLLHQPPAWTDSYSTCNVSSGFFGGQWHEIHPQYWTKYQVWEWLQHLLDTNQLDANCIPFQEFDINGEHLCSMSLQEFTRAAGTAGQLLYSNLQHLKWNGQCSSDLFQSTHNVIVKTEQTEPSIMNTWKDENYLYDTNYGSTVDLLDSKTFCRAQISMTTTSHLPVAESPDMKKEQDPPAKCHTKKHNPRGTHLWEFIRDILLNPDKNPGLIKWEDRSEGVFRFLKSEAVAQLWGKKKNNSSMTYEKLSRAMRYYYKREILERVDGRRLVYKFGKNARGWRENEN
# Method in brief: as §1
# [7] = target: SPI1 (Homo sapiens, UniProt P17947 1-270); details: protein: recombinant; tags: N-terminal GST; dsDNA, one strand shown
# Method in brief: as §1
# [8] = target: SPIB (Homo sapiens, UniProt Q01892 1-262); details: protein: recombinant; tags: N-terminal GST; dsDNA, one strand shown
# Method in brief: as §1
# [9] = target: T6, ELK3 (Homo sapiens, UniProt P41970 1-407); details: protein: recombinant; tags: N-terminal GST; dsDNA, one strand shown
# T6 sequence: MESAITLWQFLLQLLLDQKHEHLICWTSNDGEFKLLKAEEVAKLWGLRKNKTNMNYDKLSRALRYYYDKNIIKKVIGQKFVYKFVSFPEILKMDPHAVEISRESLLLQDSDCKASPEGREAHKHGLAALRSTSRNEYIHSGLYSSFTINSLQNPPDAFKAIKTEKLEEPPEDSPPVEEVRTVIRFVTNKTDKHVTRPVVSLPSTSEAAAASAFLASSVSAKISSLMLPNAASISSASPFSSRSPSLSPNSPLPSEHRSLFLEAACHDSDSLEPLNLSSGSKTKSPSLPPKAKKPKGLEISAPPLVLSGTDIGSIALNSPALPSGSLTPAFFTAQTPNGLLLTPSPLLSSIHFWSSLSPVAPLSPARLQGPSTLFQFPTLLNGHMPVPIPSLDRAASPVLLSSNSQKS
# Method in brief: as §1
# [10] = target: ETV5 (Homo sapiens, UniProt P41161 1-510); details: protein: recombinant; tags: N-terminal GST; dsDNA, one strand shown
# Method in brief: as §1
# [11] = target: HSF1 (Homo sapiens, UniProt Q00613 1-529); details: protein: recombinant; tags: N-terminal GST; chain copies: 3; dsDNA, one strand shown
# Method in brief: as §1
# [12] = target: ELF4 (Homo sapiens, UniProt Q99607 1-663); details: protein: recombinant; tags: N-terminal GST; dsDNA, one strand shown
# Method in brief: as §1
# [13] = target: T7, ELK4 (Homo sapiens, UniProt P28324-2 1-405); details: protein: recombinant; tags: N-terminal GST; dsDNA, one strand shown
# T7 sequence: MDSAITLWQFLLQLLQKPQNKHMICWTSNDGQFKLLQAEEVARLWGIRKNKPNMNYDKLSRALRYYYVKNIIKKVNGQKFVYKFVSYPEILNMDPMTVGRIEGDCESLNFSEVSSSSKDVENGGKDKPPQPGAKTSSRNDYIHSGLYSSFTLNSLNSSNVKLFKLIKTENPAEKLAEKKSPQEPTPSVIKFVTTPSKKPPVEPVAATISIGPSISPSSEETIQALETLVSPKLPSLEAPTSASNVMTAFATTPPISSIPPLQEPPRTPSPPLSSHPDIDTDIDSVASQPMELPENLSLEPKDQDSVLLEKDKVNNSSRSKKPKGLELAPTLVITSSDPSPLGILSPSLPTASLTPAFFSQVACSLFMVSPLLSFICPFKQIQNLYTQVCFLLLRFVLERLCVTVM
# Method in brief: as §1
# [14] = target: T8, ETV2 (Homo sapiens, UniProt O00321 1-342); details: protein: recombinant; tags: N-terminal GST; dsDNA, one strand shown
# T8 sequence: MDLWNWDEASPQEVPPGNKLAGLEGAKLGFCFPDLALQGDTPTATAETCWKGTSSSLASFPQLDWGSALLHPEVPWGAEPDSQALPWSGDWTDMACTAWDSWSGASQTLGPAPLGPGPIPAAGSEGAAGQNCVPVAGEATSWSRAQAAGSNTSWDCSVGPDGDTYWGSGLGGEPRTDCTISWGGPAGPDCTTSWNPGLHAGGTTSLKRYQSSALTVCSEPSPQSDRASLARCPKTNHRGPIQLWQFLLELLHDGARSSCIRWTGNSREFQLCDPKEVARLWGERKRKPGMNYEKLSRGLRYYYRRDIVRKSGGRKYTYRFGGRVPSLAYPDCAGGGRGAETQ
# Method in brief: as §1
# [15] = target: T9, ELF3 (Homo sapiens, UniProt P78545 1-371); details: protein: recombinant; tags: N-terminal GST; dsDNA, one strand shown
# T9 sequence: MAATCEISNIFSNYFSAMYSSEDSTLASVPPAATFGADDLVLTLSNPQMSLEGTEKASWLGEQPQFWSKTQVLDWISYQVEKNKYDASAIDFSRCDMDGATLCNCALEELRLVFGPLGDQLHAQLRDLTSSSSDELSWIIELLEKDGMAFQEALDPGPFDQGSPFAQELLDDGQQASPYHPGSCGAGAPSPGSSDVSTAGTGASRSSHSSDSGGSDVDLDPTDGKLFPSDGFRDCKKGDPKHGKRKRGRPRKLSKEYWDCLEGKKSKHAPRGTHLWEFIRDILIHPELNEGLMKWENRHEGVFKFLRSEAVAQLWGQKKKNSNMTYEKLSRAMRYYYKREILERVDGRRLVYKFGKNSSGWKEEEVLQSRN
# Method in brief: as §1
# [16] = target: CRX (Homo sapiens, UniProt O43186 1-299); details: protein: recombinant; tags: N-terminal GST; dsDNA, one strand shown
# Method in brief: as §1
# [17] = target: ETV1 (Homo sapiens, UniProt P50549 1-477); details: protein: recombinant; tags: N-terminal GST; dsDNA, one strand shown
# Method in brief: as §1
# ETV1, sequence (P50549 whole entry): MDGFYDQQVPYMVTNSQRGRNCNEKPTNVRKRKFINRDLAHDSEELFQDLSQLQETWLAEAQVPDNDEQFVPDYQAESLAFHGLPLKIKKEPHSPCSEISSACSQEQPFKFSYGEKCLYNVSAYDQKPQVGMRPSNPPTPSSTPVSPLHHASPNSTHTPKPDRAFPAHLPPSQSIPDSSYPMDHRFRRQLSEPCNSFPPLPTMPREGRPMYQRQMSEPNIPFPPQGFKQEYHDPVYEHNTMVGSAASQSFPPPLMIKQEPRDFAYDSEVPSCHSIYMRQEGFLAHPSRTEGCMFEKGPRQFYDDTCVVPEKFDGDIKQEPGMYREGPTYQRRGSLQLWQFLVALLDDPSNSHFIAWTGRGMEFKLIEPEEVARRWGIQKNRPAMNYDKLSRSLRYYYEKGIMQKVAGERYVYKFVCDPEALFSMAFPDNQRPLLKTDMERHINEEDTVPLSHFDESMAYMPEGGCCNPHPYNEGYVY
# SPIB, sequence (Q01892 whole entry): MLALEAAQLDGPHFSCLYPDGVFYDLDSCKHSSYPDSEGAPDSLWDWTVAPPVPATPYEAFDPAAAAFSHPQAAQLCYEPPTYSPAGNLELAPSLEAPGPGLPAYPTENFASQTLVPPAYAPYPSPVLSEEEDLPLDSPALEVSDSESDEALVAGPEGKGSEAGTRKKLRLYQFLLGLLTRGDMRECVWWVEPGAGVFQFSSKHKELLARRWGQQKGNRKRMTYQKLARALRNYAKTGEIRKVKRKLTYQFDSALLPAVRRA
# ETV5, sequence (P41161 whole entry): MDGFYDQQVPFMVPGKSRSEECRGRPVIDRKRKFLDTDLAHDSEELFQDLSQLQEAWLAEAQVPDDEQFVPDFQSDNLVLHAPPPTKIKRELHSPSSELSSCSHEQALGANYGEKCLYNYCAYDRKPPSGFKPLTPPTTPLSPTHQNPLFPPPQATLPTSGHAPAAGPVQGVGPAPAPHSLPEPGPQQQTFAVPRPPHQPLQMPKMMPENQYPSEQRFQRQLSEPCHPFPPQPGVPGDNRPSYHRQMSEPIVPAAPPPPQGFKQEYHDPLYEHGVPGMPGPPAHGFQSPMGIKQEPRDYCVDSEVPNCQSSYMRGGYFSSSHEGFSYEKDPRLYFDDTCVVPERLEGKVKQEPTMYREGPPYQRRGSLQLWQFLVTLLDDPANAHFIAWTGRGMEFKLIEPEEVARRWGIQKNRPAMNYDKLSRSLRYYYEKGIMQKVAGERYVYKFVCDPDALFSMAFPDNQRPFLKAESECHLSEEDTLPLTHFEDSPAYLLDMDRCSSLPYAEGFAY
# ELF4, sequence (Q99607 whole entry): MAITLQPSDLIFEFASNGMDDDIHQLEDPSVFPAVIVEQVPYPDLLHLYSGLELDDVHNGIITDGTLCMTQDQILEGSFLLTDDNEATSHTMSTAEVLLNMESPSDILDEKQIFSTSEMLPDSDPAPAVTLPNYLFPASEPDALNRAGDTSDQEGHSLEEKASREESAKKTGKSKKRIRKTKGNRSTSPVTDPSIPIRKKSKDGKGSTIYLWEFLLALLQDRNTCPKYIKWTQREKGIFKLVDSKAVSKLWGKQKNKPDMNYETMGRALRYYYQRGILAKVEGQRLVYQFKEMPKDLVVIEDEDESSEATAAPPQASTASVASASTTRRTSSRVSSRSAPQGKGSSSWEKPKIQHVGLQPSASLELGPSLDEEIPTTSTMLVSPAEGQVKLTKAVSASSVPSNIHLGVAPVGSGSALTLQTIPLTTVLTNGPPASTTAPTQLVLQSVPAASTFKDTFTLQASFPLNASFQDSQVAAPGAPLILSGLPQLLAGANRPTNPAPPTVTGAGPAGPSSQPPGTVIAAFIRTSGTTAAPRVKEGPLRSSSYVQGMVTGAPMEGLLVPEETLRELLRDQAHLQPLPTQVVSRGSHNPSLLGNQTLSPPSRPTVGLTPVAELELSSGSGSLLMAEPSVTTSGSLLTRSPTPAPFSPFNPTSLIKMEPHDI
# ELF1, sequence (P32519 whole entry): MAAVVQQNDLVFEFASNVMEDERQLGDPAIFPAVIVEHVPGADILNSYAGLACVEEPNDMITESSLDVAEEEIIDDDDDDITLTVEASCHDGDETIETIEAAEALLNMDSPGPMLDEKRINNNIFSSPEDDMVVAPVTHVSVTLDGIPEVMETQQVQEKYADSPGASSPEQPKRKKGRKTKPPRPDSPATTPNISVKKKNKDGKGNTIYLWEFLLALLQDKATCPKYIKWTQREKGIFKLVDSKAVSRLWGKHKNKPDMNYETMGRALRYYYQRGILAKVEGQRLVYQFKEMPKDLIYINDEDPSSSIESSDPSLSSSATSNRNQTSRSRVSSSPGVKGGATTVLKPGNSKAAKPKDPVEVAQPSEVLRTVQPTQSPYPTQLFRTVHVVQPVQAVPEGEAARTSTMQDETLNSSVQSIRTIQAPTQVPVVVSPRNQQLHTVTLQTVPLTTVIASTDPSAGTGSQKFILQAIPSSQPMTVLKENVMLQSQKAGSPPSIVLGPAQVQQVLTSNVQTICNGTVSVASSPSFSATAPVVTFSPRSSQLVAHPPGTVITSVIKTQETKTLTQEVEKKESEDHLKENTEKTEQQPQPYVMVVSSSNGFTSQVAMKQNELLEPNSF
# CRX, sequence (O43186 whole entry): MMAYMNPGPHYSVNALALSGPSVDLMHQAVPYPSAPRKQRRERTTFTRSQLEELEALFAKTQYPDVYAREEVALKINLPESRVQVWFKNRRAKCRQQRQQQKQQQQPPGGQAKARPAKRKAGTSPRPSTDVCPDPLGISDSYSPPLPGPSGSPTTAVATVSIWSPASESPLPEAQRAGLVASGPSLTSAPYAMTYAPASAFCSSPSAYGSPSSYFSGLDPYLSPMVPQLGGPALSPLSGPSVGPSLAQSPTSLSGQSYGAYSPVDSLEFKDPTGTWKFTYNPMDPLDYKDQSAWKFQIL
# HSF1, sequence (Q00613 whole entry): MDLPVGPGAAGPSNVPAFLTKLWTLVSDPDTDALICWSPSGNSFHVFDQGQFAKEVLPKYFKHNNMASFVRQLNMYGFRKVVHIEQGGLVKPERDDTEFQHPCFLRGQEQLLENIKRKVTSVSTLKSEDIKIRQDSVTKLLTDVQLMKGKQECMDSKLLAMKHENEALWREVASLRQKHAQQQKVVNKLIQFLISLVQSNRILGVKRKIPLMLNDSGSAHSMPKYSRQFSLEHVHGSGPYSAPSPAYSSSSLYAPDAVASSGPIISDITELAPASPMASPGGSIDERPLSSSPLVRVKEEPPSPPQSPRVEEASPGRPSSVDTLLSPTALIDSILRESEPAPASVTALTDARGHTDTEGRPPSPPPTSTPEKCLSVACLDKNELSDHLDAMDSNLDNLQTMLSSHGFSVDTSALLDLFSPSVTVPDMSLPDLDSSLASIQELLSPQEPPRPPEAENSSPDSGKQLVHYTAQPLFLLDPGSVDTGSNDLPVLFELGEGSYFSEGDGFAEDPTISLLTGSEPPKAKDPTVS
sequence,measurement,setting,value
ATTGAA,binding signal,[1],"1.07 fold enrichment (6-mer frequency, TF over GST control)"
same,binding signal,[2],"1.16 fold enrichment (6-mer frequency, TF over GST control)"
same,binding signal,[3],"1.07 fold enrichment (6-mer frequency, TF over GST control)"
same,binding signal,[4],"1.05 fold enrichment (6-mer frequency, TF over GST control)"
same,binding signal,[5],"1.06 fold enrichment (6-mer frequency, TF over GST control)"
same,binding signal,[6],"1.03 fold enrichment (6-mer frequency, TF over GST control)"
same,binding signal,[7],"1.04 fold enrichment (6-mer frequency, TF over GST control)"
same,binding signal,[8],"1.09 fold enrichment (6-mer frequency, TF over GST control)"
same,binding signal,[9],"1.11 fold enrichment (6-mer frequency, TF over GST control)"
same,binding signal,[10],"1.05 fold enrichment (6-mer frequency, TF over GST control)"
same,binding signal,[11],"1.01 fold enrichment (6-mer frequency, TF over GST control)"
same,binding signal,[12],"1.01 fold enrichment (6-mer frequency, TF over GST control)"
same,binding signal,[13],"1.06 fold enrichment (6-mer frequency, TF over GST control)"
same,binding signal,[14],"1 fold enrichment (6-mer frequency, TF over GST control)"
same,binding signal,[15],"1.07 fold enrichment (6-mer frequency, TF over GST control)"
same,binding signal,[16],"1.06 fold enrichment (6-mer frequency, TF over GST control)"
same,binding signal,[17],"1.15 fold enrichment (6-mer frequency, TF over GST control)"

# Reference: article PMC7862700, “An all-to-all approach to the identification of sequence-specific readers for epigenetic DNA modifications on cytosine”
